Data taken from PubChem BioAssay (EPA / NIEHS).
Results filed as inconclusive are left out. Active and inactive are the calls of the source. How the source made its calls, unless noted: active means hit-call score of the fitted dose curve at least 0.9, where 1 is the maximum; inactive means score below 0.9.

Experiments:
[1] = biological target: Nucleoli Translocation, AR (gene 367) (UniProt P10275); assay: UPITT_HCI_U2OS_AR_TIF2_Nucleoli_Antagonist: University of Pittsburgh U2OS Androgen Receptor-Transcriptional Intermediary Factor 2 (AR-TIF2) Antagonism High Content Imaging Assay for Nucleoli Translocation (AID 2283997; active means hit-call score of the fitted dose curve at least 0.9, where 1 is the maximum)
Summary of the method: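 U2OS cells co-expressing red-fluorescent-tagged human AR and green-fluorescent-tagged TIF2, imaged by high-content microscopy for nucleolar red fluorescence. Antagonist mode against DHT; primary screen at 20 uM final (0.2% DMSO).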

[2] = biological target: Nucleoli Translocation, AR (gene 367) (UniProt P10275); assay: UPITT_HCI_U2OS_AR_TIF2_Nucleoli_Agonist: University of Pittsburgh U2OS Androgen Receptor-Transcriptional Intermediary Factor 2 (AR-TIF2) Agonism High Content Imaging Assay for Nucleoli Translocation (AID 2283998; active means hit-call score of the fitted dose curve at least 0.9, where 1 is the maximum)
Summary of the method: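 U2OS cells expressing RFP-tagged human AR and GFP-tagged TIF2; red fluorescence in nucleoli quantified by high-content imaging. Primary screen at 20 uM final (0.2% DMSO); concentration-response 0.195–50 uM (0.5% DMSO), fitted upward versus DMSO.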

[3] = biological target: Ratio of Nucleoli Translocation and Cytoplasm, AR (gene 367) (UniProt P10275); assay: UPITT_HCI_U2OS_AR_TIF2_Nucleoli_Cytoplasm_Ratio_Antagonist: University of Pittsburgh U2OS Androgen Receptor-Transcriptional Intermediary Factor 2 (AR-TIF2) Antagonism High Content Imaging Assay for Ratio of Nucleoli Translocation and Cytoplasm (AID 2283999; active means hit-call score of the fitted dose curve at least 0.9, where 1 is the maximum;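 further: antagonists lower the DHT-driven ratio of nucleolar to cytoplasmic red signal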)
Summary of the method: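 High-content imaging quantifies the red nucleolar:cytoplasmic fluorescence ratio in U2OS cells with AR-RFP and TIF2-GFP. Final concentrations are 20 uM (screen) or 0.195–50 uM (dose response), analysed against DHT as baseline.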

[4] = biological target: Ratio of Nucleoli Translocation and Cytoplasm, AR (gene 367) (UniProt P10275); assay: UPITT_HCI_U2OS_AR_TIF2_Nucleoli_Cytoplasm_Ratio_Agonist: University of Pittsburgh U2OS Androgen Receptor-Transcriptional Intermediary Factor 2 (AR-TIF2) Agonism High Content Imaging Assay for Ratio of Nucleoli Translocation and Cytoplasm (AID 2284000; active means hit-call score of the fitted dose curve at least 0.9, where 1 is the maximum;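 further: hits raise the red nucleolar to cytoplasm ratio above vehicle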)
Summary of the method: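 U2OS cells expressing RFP-tagged human AR and GFP-tagged TIF2; high-content imaging ratio of nucleolar to cytoplasmic red fluorescence, fitted as gain of signal vs DMSO. Single point at 20 uM final (0.2% DMSO); concentration-response 0.195-50 uM final (0.5% DMSO).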

[5] = CCTE_Harrill_HTTr_Viability_MCF7: CCTE's 6-hour Cell Viability Assessment for the High-Throughput Transcriptomics (HTTr) Platform, in MCF-7 cells cultured in DMEM + 10% fetal bovine serum, Harrill Lab (AID 2284010)
Summary of the method: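 Viability measured through PI dye exclusion by high-content imaging at 6 h post-dosing.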

[6] = CCTE_Harrill_HTTr_Apoptosis_MCF7: CCTE's 6-hour Apoptosis Assessment for the High-Throughput Transcriptomics (HTTr) Platform, in MCF-7 cells cultured in DMEM + 10% fetal bovine serum, Harrill Lab (AID 2284011)
Summary of the method: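 MCF-7 cells in DMEM + 10% FBS exposed 6 h to chemicals over an eight-point dilution series. Caspase-3/7 activation imaged by high-content CellEvent Green staining; fitted bidirectionally versus DMSO.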

[7] = CCTE_Simmons_MITO_max_resp_rate: CCTE's HepG2 Seahorse XF Respirometric Screening Assay at Maximal Respiratory State [uncoupled], Simmons Lab (AID 2284002); details: actives raise or lower the signal
Summary of the method: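 HepG2 oxygen consumption measured on Seahorse XF after FCCP uncoupling, following test compound injection; 7 concentrations from 125 nM to 100 uM final. Readings every 6 min over 72 min, three biological replicates; bidirectional fit versus DMSO.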

[8] = CCTE_Simmons_MITO_inhib_resp_rate: CCTE's HepG2 Seahorse XF Respirometric Screening Assay at Inhibited Respiratory State [full ETC block], Simmons Lab (AID 2284006); details: actives raise or lower the signal
Summary of the method: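 Inhibited respiration was taken as HepG2 oxygen consumption after rotenone/antimycin A, which followed test-compound and FCCP injections. Chemicals were tested at seven final concentrations from 125 nM to 100 uM. Activity was fitted bidirectionally relative to DMSO.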

[9] = CCTE_Simmons_MITO_viability: CellTiter-Glo Viability Assessment for CCTE's HepG2 Seahorse XF Respirometric Screening Assay [post-hoc], Simmons Lab (AID 2284007; active means hit-call score of the fitted dose curve at least 0.9, where 1 is the maximum;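 on AC50: cells exposed to chemical for 90 min before the ATP read; actives lower ATP signal relative to DMSO baseline meaning reduced viability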)
Summary of the method: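 HepG2 cells; test chemical 7 conc. (125 nM–100 uM final) × 90 min; then luminescent ATP detection. DMSO vehicle. Positive control dichlone, 8 conc. from 10 nM to 100 uM final. Loss-of-signal endpoint.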

[10] = CCTE_Shafer_MEA_acute_spike_number: CCTE's Neural Acute Assay for Total Number of Spikes, Shafer Lab (AID 2284008);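 on AC50: curve fitted for decrease in spike count so AC50 reflects inhibitors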
Summary of the method: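 Rat primary cortical neurons on 48-well MEA plates, DIV 13 or 15, at 37 C. 40 min baseline then 40 min with compound (0.03-40 uM); spikes detected at 8x rms noise, expressed as percent change from baseline.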

[11] = CCTE_Shafer_MEA_acute_firing_rate_mean: CCTE's Neural Acute Assay for Mean Firing Rate, Shafer Lab (AID 2284009);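 further: analyzed for loss of signal so actives lower firing rate relative to DMSO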
Summary of the method: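 Rat primary cortical neurons on 48-well MEA plates, dosed at 0.03-40 uM on DIV 13 or 15; 40 min spontaneous activity recorded at 37 C before and after compound. Spike rate per electrode averaged per well, expressed as percent change from baseline.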

[12] = CCTE_Shafer_MEA_acute_burst_number: CCTE's Neural Acute Assay for Single-Electrode Bursts, Shafer Lab (AID 2284013)
Summary of the method: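 Primary rat cortical neurons on 16-electrode MEA wells, treated on DIV 13 or 15 with compound at 0.03-40 uM. Single-electrode burst count from 40-min recordings at 37 C before and after exposure; percent change from baseline per well, DMSO negative control.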

[13] = CCTE_Shafer_MEA_acute_burst_duration_mean: CCTE's Neural Acute Assay for Mean Burst Duration, Shafer Lab (AID 2284014);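 further: hits are decreases in mean burst duration relative to DMSO controls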
Summary of the method: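 Rat primary cortical neurons on 48-well MEA, treated at DIV 13 or 15 with 0.03-40 uM in at least 3 wells. Value is percent change in mean burst duration, comparing 40 min recordings at 37 C before and during exposure.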

[14] = CCTE_Shafer_MEA_acute_per_burst_spike_number_mean: CCTE's Neural Acute Assay for Average Number of Spikes Per Burst, Shafer Lab (AID 2284015);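 further: hits are decreases in mean spikes per burst versus baseline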
Summary of the method: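 We recorded spontaneous network firing of rat cortical neurons for 40 min before and 40 min during exposure to compound at 0.03-40 uM, at 37 C. Spikes were detected adaptively at 8x rms noise, and the change in average spikes per burst was fitted against DMSO.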

[15] = CCTE_Shafer_MEA_acute_interburst_interval_mean: CCTE's Neural Acute Assay for Mean Interburst Interval, Shafer Lab (AID 2284016);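 further: percent change of mean interburst interval versus each well's own pre-dose baseline; curves fitted for decrease in interburst interval relative to DMSO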
Summary of the method: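 MEA recording of spontaneous network bursting in primary rat cortical cultures; mean interburst interval was compared before and after a 40-min compound exposure (0.03-40 uM) and expressed as percent change, relative to DMSO.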

[16] = CCTE_Shafer_MEA_acute_burst_percentage_mean: CCTE's Neural Acute Assay for Percentage of Spikes in a Burst, Shafer Lab (AID 2284017);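 on AC50: curve fitted for loss of signal so potency reflects decreased burst percentage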
Summary of the method: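 Compounds were tested at 0.03-40 uM on primary rat cortical neuron networks grown over microelectrodes, with at least three wells per compound. Spontaneous firing was recorded for 40 min before and 40 min after dosing, and the change in burst percentage was computed per well.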

[17] = CCTE_Shafer_MEA_acute_per_network_burst_spike_number_std: CCTE's Neural Acute Assay for Standard Deviation of Number of Spikes in a Network Burst, Shafer Lab (AID 2284020);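 further: fitted for decrease in spike-number SD versus DMSO so actives lower it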
Summary of the method: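 Rat primary cortical neurons on 48-well MEA (16 electrodes/well), treated DIV 13 or 15 at 0.03-40 uM, ≥3 wells per compound. 40 min recordings at 37 C before and after dosing; value is percent change in network-burst spike-number SD, negative direction vs DMSO.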

[18] = CCTE_Shafer_MEA_acute_per_network_burst_electrodes_number_mean: CCTE's Neural Acute Assay for Mean Number of Electrodes in a Network Burst, Shafer Lab (AID 2284021);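 further: curves fitted for decreases only so hits reduce electrodes per burst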
Summary of the method: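 Rat primary cortical neurons on 48-well MEAs, DIV 13 or 15, were treated at 0.03-40 uM. Spikes were detected at 8x rms noise and recorded at 37 C. The mean electrodes per network burst in a 40 min exposure recording was expressed as percent change from a 40 min baseline.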

[19] = CCTE_Shafer_MEA_acute_network_burst_percentage: CCTE's Neural Acute Assay for Percentage of Network Bursts, Shafer Lab (AID 2284022);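 further: curves fitted for loss so actives lower network burst percentage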
Summary of the method: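 Rat primary cortical neuron networks on 48-well MEA plates, DIV 13 or 15, treated acutely with compound (0.03-40 uM, at least three wells). Percent of spikes within network bursts compared between 40-min recordings before and during exposure at 37 C, expressed as percent change.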

[20] = CCTE_Harrill_HTTr_CellCount_MCF7: CCTE's Cell Proliferation Assessment for the High-Throughput Transcriptomics (HTTr) Platform, Harrill Lab (AID 2284012; active means hit-call score of the fitted dose curve at least 0.9, where 1 is the maximum;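 further: count of Hoechst-stained nuclei per well by high-content imaging in MCF-7 cells; cells exposed to compound for six hours; intended direction is loss of nuclei count meaning fewer cells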)
Summary of the method: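 Nuclei counting (Hoechst, high content imaging) in MCF-7 after a 6 h treatment at eight concentrations. Activity fitted bidirectionally, DMSO as negative control.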

Measured: AC50

Sequence of Nucleoli Translocation, AR (gene 367) (P10275 whole entry, looked up): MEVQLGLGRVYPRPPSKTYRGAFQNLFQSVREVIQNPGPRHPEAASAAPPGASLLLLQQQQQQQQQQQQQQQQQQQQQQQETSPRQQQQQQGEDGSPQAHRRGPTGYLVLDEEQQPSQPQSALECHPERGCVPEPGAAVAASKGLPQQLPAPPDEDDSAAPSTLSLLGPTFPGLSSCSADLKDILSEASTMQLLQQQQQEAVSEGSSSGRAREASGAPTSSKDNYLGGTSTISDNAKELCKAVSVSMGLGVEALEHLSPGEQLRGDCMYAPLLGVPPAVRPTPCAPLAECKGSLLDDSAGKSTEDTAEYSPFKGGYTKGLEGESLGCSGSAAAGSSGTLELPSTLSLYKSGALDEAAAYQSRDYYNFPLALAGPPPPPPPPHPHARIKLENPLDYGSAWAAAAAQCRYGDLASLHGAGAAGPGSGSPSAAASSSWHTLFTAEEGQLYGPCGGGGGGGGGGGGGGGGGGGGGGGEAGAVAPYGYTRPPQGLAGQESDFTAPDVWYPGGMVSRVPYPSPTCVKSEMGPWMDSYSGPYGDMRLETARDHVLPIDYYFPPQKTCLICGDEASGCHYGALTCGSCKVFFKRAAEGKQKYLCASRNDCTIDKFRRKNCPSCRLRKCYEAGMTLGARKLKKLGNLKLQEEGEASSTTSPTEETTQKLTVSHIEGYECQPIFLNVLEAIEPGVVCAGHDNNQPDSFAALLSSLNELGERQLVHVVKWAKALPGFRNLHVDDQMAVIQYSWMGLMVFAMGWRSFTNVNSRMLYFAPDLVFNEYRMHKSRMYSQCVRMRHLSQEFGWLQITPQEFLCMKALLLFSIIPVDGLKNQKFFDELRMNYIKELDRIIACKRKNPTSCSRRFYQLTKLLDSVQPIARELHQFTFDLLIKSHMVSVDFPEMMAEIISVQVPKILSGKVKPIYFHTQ
Sequence of Ratio of Nucleoli Translocation and Cytoplasm, AR (gene 367) (P10275 whole entry, looked up): as above

O=C(Oc1ccccc1)c1cccc(C(=O)Oc2ccccc2)c1
inactive: [1] | [2] | [3] | [4] | [5] | [6]

CCN(CC)CCOc1ccc(C(=C(Cl)c2ccccc2)c2ccccc2)cc1
active: [7] 91 µM | [9] 84.2 µM | [10] 2.58 µM | [11] 2.62 µM | [12] 2.68 µM | [16] 20 µM
not listed: [20]
inactive: all other assays above

CCc1cc(C2=C(C(=O)O)N(c3ccccc3C(F)(F)F)S(=O)(=O)c3ccccc32)cc2c1OCO2
not listed: [1] | [2] | [3] | [4] | [9] | [17]
inactive: all other assays above

C#CC(O)C(CC)CCCC (stereo unspecified)
inactive: [2] | [4] | [5] | [6] | [20]
active: [1] 22.5 µM | [3] 14.8 µM

CC1=C(C)S(=O)(=O)CCS1(=O)=O
not listed: [3] | [7] | [8] | [9] | [20]
inactive: all other assays above

O=C1CCCCC1
inactive: [1] | [2] | [4] | [5] | [6]

O=C(NS(=O)(=O)/C=C/c1cccs1)c1ccc(F)cc1Br
inactive: [1] | [4] | [5] | [6]

c1ccc2occc2c1
not listed: [1] | [2] | [3] | [4] | [7] | [8] | [9]
inactive: all other assays above

CCCCCCCCCC[N+](C)(C)[O-]
inactive: [1] | [2] | [3] | [4] | [5] | [6] | [20]

CCC(C)N(C)C(=O)c1cc2ccccc2c(-c2ccccc2Cl)n1 (stereo unspecified)
inactive: [1] | [2] | [3] | [4] | [5] | [6] | [20]

Cc1ccc(-c2cc(C(F)(F)F)nn2-c2ccc(S(N)(=O)=O)cc2)cc1
active: [1] 26.6 µM | [10] 6.27 µM | [11] 6.27 µM | [12] 6.46 µM | [15] 5 µM | [16] 20 µM
not listed: [7] | [8] | [9] | [20]
inactive: all other assays above

O=Cc1ccccc1C=O
inactive: [1] | [2] | [3] | [5] | [6]

CC(C)(O)c1ccc(CNC(=O)c2cccnc2Oc2ccc(F)cc2)cc1
inactive: [8] | [9] | [5] | [6]
active: [7] 18.6 µM

Cc1c(C)c2c(c(C)c1O)CCC(C)(COc1ccc(CC3SC(=O)NC3=O)cc1)O2 (stereo unspecified)
active: [7] 7.83 µM | [9] 8.43 µM | [10] 3.97 µM | [11] 3.97 µM | [16] 32.9 µM | [17] 0.517 µM
not listed: [1] | [20]
inactive: all other assays above
